Screens from PubChem.
TbPYK inhibitor = qHTS of Trypanosoma Brucei Inhibitors | Potency, µM (titrated, usually from 76.8 µM), for inactives: top-dose activity, negative = inhibition, most hits filed as inhibitors | AID 624173, 2012 | TbPYK enzyme, Kinase-Glo Plus ATP luminescence, 45 min | 0.12% of 410,000 active; note: nearly all actives have a fitted effect of over 50% in size
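Readout: single end-point luminescence (Kinase-Glo Plus, 10 min). Reaction conditions were TbPYK/substrate plus 130 uM ADP, 45 min at RT, pH 7.2 TEA buffer. No-enzyme wells served as controls, and data were normalized before concentration-response fitting.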
LmPK inh = qHTS Assay for Inhibitors of Leishmania Mexicana Pyruvate Kinase (LmPK); Q27686; purified LmPK, Kinase-Glo ATP luminescence, 1 h; Potency, µM (series often up to 57.5 µM), without a hit: at the highest dose activity change, negative = inhibition, hits mostly inhibitors; 0.37% of 290,000 active; AID 1721, 2009
Target sequence (Q27686 whole entry, looked up): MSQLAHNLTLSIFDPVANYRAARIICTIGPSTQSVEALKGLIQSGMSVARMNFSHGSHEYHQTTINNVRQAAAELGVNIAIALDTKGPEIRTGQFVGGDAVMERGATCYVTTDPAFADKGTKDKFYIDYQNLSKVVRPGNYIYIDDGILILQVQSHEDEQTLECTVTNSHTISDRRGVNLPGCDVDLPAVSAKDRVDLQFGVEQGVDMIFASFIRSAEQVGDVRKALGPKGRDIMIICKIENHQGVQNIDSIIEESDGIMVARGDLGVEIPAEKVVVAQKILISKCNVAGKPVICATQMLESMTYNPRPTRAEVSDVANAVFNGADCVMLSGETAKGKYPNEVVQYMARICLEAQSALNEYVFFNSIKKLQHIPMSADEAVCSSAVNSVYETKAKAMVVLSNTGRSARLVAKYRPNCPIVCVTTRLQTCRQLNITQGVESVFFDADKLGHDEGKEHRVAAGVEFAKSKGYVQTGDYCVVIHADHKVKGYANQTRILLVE
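Kinase-Glo luminescence read after 1 h RT reaction of 0.1 nM LmPK with 0.5 mM PEP and 0.1 mM ADP. Activity scaled between uninhibited and enzyme-free controls.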
Sm TGR inh = qHTS Assay for the Inhibitors of Schistosoma Mansoni Peroxiredoxins; purified TGR, DTNB reduction, TNB absorbance 405 nm; 3% of 360,000 active; Potency, µM (highest dose often 114 µM), inactives show top-dose activity change, negative = inhibition, most hits filed as inhibitors; note: nearly all actives have a fitted effect of over 60% in size
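Kinetic colorimetric format: TGR-catalysed, NADPH-driven DTNB reduction monitored via TNB absorbance. Enzyme dispensed at 20 nM; compound exposure 15 min at room temperature before reaction start.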
RE007 growth inh = qHTS Assay for Inhibitors of the HIV-1 protein Vpr; S. pombe RE007 Vpr strain, BacTiter-Glo ATP luminescence, 24 h; Potency, µM (titrated, usually from 92.2 µM), for inactives: at the highest dose activity change, negative = less growth, usual class: inhibitors; 0.21% of 360,000 active; AID 651644, 2012; active = well fitted falling curve with a large enough effect; inconclusive = small, poorly fitted or top-dose-only effect; inactive = no such curve, though single readings can be large or run the other way; note: nearly all actives have a fitted effect of over 50% in size
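Fission yeast RE007 carrying one integrated HIV-1 vpr copy, seeded at OD 0.01 in PMG+AL medium with 23 nL pinned compound. Grown 24 h at 30 degrees; viability read by BacTiter-Glo luminescence after 5 min.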
AMA1 RON2 block = qHTS for Inhibitors of AMA1-RON; Towards Development of Antimalarial Drug Lead: Primary Screen; Plasmodium falciparum AMA1 (3D7) - RON2 peptide interaction; Potency, µM (doses to about 58.2 µM), for inactives: at the top dose activity change, negative = inhibition, hits mostly inhibitors; AlphaScreen AMA1-biotinylated RON2 peptide binding; 0.2% of 360,000 active; AID 720542, 2013;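 note: 0% = vehicle wells and -100% = peptide control; nearly all actives have a fitted effect of over 45% in size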
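AMA1 (3D7) with his tag at 25 nM final met compounds first, then biotinylated RON2 peptide at 25 nM; detection used donor plus acceptor beads, 10 µg/mL apiece, read by AlphaScreen after 30 min at room temperature.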
* hit, by the source's call; u = inconclusive; x = no result shown; [ ] = another dose, or the depositor's remark. An excerpt weighted towards active compounds, which were near 3.2% of everything screened. Unless noted, calls come from the whole dose curve; as a rule, active = well fitted curve in the direction sought with a large enough effect; inconclusive = small, poorly fitted or top-dose-only effect, or another doubt; inactive = no such curve, though single readings can be large; an effect the other way counts as inactive or inconclusive. Unless noted, % is set by controls: 0 for no effect and ±100 for the full control effect; potency is the fitted concentration of half-maximal effect.

SMILES | TbPYK inhibitor | LmPK inh | Sm TGR inh | RE007 growth inh | AMA1 RON2 block
CCCC(=O)NC(Oc1ccc(OC)cc1)C(Cl)(Cl)Cl (stereo not drawn) | -1% | 2% | x | 18% | 9%
CCCCCCCCCCCCCCCCCC(=O)OCCO | 1% | x | x | x | x
COC(=O)c1cccc(NC(=S)Nc2cccc(Cl)c2Cl)c1 | -4% | -1% | 45µM* | -4% | 16%
COCC(=O)Nc1nc2n(n1)C(c1ccc(Cl)cc1)CC(c1ccc(OC)cc1)N2 (stereo not drawn) | -11% | 9% | 25µM* | -18% | 15%
CC1(C)NC(C(=O)O)Cc2c1[nH]c1ccccc21 (stereo not drawn) | -28% | 9% | 40µM* | -4% | -1%
CCc1cc(=O)oc2cc(OC(=O)CN3C(=O)NC4(CCCC4)C3=O)ccc12 | -13% | -3% | u | -13% | -14%
CCN(CC)c1ccc(N=Cc2ccc([N+](=O)[O-])o2)cc1 | u | -30% | 35µM* | u | u
Cc1cc(C(=O)COC(=O)c2ccc([N+](=O)[O-])o2)c(C)n1CC1CCCO1 (stereo not drawn) | -6% | 0% | 35µM* | -26% | -9%
COC(=O)CSc1nc(N)c(C#N)c(-c2ccco2)c1C#N | -5% | 1% | u | 2% | 1%
CCC(C)(C)n1nnnc1C(c1ccc(OC)c(OC)c1)N1CCN(c2ccccc2)CC1 (stereo not drawn) | -14% | 3% | 50µM* | 3% | -7%
Clc1ccc(-c2noc(CN(Cc3ccccn3)CC3CCCO3)n2)cc1 (stereo not drawn) | -20% | 6% | -9% | -6% | 6%
COc1cc(N=c2ssnc2Cl)c(OC)cc1Cl | 11µM* | -4% | u | u | -20%
Cc1cccc(NC(=O)c2sc3cccc(Cl)c3c2Cl)c1 | 4% | x | 11% | x | x
Cc1cc(C)c(S(=O)(=O)NCc2cccnc2)cc1C | 6% | 4% | 0% | -19% | -3%
O=C(/C=C/c1ccco1)NCC(=O)N/N=C/c1ccc([N+](=O)[O-])cc1 | u | 4% | 8.9µM* | -15% | 7%
CC(C)c1ccc(N=c2c([N+](=O)[O-])nn(-c3ccc4c(c3)OCCO4)n2O)cc1 | 8% | 5% | 13µM* | 27% | u
O=S(=O)(NCc1csc(-c2ccccc2)n1)c1ccccc1 | -6% | x | -17% | x | x
CCc1ccc(S(=O)(=O)c2cn(C)c3cc(N4CCC(C)CC4)c(F)cc3c2=O)cc1 | 3% | x | -1% | x | x
Cc1ccccc1CSCC1Nc2ccc(C(=O)NCCc3ccccc3)cc2NC1=O (stereo not drawn) | u | x | x | 32µM* | 10%
S=C(Nc1ccc(CN2CCCCC2)cc1)Nc1cccc(Cl)c1Cl | -23% | -1% | 25µM* | -17% | -14%
COc1cc(OC)cc(C(=O)NC(=S)NCCc2ccccc2)c1 | 2% | -9% | 10µM* | -15% | 32%
CC/C=C\C/C=C\C/C=C\C/C=C\C/C=C\CCCC(=O)O | -18% | x | x | x | x
COc1ccc(-c2cc(C)no2)cc1S(=O)(=O)NCc1ccco1 | 8%[15.4 µM] | x | 32µM* | x | x
Cc1ccc(-c2csc(NC(=O)Cc3ccc(F)cc3)n2)o1 | u | 3% | 7.1µM* | -17% | -8%
Cc1ccc(C(=O)COC(=O)C(C)N2C(=O)C3C4CCC(C4)C3C2=O)cc1 (stereo not drawn) | -2% | 5% | 2% | 5% | -6%
SMILES | TbPYK inhibitor | LmPK inh | Sm TGR inh | RE007 growth inh | AMA1 RON2 block
COc1nccnc1NS(=O)(=O)c1ccc(NC(=S)NC(=O)c2cccc(F)c2)cc1 | -2% | -7% | 45µM* | -12% | 4%
COc1ccc(NC(=O)CCCc2nnc3n(C(C)C)c(=O)c4sccc4n23)cc1Cl | -7% | x | 3% | x | x
CCC(=O)Nc1cccc(NC(=S)NC(=O)c2ccc(C)cc2)c1 | -3% | 5% | x | 7% | 11%
C[C@]12CC[C@@H]3c4ccc(O[C@@H]5O[C@H](C(=O)O)[C@@H](O)[C@H](O)[C@H]5O)cc4CC[C@H]3[C@@H]1C[C@@H](O)[C@@H]2O | -8% | 2% | 40µM* | 11%[18.4 µM] | 12%
COc1ccc(CNCCC(c2ccc(OC)cc2)c2ccccc2OC)cc1 (stereo not drawn) | -2% | -2% | -21% | 7% | 5%
O=C(NCc1ccco1)c1c(Cl)cccc1Cl | -3% | x | x | 3% | 1%
CC(C)Oc1ccc(Cn2c(-c3ccco3)n[nH]c2=S)cc1 | 2.5µM* | 14µM* | -4% | 20% | 48%
Cc1c(/C=C(\C#N)C(=O)Nc2cccc(Cl)c2)c2ccccc2n1Cc1ccccc1 | 0% | x | 3% | x | x
Cn1c(=Nc2ccc(N3CCOCC3)cc2)ccc2ccccc21 | 4% | -2% | 0% | -4% | 5%
Cc1cc(Cl)ccc1N=c1ssnc1Cl | u | -12% | u | 74% | 21%
COc1ccc(NC(C)=O)cc1S(=O)(=O)N1CCn2cccc2C1C (stereo not drawn) | 0% | x | 25µM* | -9% | 18%
N#CC1=C(N)Oc2ccc3ccccc3c2C1c1cccnc1 (stereo not drawn) | 2% | 1% | 40µM* | 2% | -4%
Oc1ccc(NCc2ccc(OCc3ccccc3)cc2)cc1 | u | 0% | 7.1µM* | -10% | 42%
CC(=O)N1c2ccccc2CC1C(=O)N1CCN(c2cccc(C)c2C)CC1 (stereo not drawn) | 1% | x | -2% | x | x
COc1ccc(-c2nc(CS(=O)CC(=O)NC3CCCC(C)C3C)c(C)o2)cc1OC (stereo not drawn) | 0% | 10% | 13µM* | -1% | -5%
CC(/C=N/NC(=O)Cc1cccn1C)=C\c1ccco1 | -17% | -1% | 25µM* | -1% | -16%
COc1cc(/C=C(\C#N)c2nc3ccccc3c(=O)[nH]2)cc(OC)c1OC | 3% | x | 0% | x | x
O=C(Oc1ccc2ccc(=O)oc2c1)c1ccc([N+](=O)[O-])cc1 | -8% | 0% | -19% | -17% | -3%
COc1ccc2c(CNC3CCCCCC3)c(C(=O)O)n(Cc3ccc(C)cc3)c2c1 | 4% | x | -10% | x | x
CCOc1cc(/C=C2\CN(CC)C/C(=C\c3ccc(O)c(OCC)c3)C2=O)ccc1O | -6% | 3% | 40µM* | -4% | u
CN[C@H](C)CCC=C(C)C | -8% | x | x | x | x
CC(C)CCn1c(=O)c2sccc2n2c(CCCC(=O)Nc3ccc(F)c(Cl)c3)nnc12 | 2% | x | -5% | x | x
